An excerpt weighted towards active compounds, which were near 4.7% of everything screened.
ATG4B inhibitor – ATG4B protease inhibitors, primary screen, biochemical, fluorescence, uHTS; AID 504462, 2011; 340,000 tested, 0.51% active; Cysteine protease ATG4B (Homo sapiens), Q9Y4P1; ATG4B cleavage of LC3-PLA2, NBD-HPC fluorescence, 1 h; inhibition, % at 8.33 µM; in the data active = inhibition above about 40%
Target sequence (Q9Y4P1 whole entry, looked up): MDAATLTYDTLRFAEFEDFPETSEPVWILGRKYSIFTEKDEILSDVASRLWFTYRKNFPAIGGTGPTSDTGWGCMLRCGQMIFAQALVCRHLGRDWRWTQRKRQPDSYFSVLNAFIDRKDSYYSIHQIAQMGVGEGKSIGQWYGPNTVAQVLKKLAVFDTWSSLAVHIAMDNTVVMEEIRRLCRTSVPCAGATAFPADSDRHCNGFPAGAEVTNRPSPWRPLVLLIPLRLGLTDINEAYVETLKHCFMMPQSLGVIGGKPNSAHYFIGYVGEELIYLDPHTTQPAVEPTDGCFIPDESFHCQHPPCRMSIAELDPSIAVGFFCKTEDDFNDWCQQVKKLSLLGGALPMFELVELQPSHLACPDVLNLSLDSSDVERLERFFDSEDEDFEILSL
TIM10 inh – growth inhibitors of isogenic TIM10 control yeast, primary screen, counter-screen for tim10-1 yeast inhibitor project, luminescence, uHTS. S. cerevisiae TIM10 strain growth, BacTiter-Glo luminescence, 24 h. inhibition, % at 10 µM. 330,000 tested, 1.4% active. AID 463195, 2010;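 active = inhibition of 40% or more at the single tested concentration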;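 also: wild-type TIM10 isogenic control strain grown at permissive 25 °C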
PfHsp90 set2 – growth inhibition of PfHsp90-expressing yeast, primary screen, antimalarial PfHsp90 inhibitor project, S. cerevisiae, BacTiter-Glo luminescence, single point, set 2; BacTiter-Glo ATP, 48 h; yeast lacking PDR1 and PDR3 efflux regulators; inhibition, % at 9.4 µM; 310,000 tested, 0.32% active; AID 504621, 2011;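 active = every replicate shows inhibition above about 80%, whatever the replicate mean, limit read from the data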
tim23-1 inh – growth inhibitors of tim23-1 mutant yeast, primary screen, luminescence, uHTS; S. cerevisiae tim23-1 growth, BacTiter-Glo luminescence, 24 h; 330,000 tested, 1.3% active; inhibition, % at 20 µM;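 active = growth inhibition of the mutant yeast at or above 50%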;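 also: temperature-sensitive mutant grown at 25 °C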
tim10-1 inh – growth inhibitors of tim10-1 mutant yeast, primary screen, luminescence, uHTS. inhibition, % at 20 µM. S. cerevisiae tim10-1 ts strain growth, BacTiter-Glo, 24 h. 330,000 tested, 2.2% active;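 active = inhibition of at least 40%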;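 also: mutant grown at 25 °C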
SKKanGAS inh – S. pyogenes SKKanGAS growth inhibitors in kanamycin, primary screen, streptokinase expression inhibitor project, SKKanGAS strain, BacTiter-Glo luminescence | 6 h | inhibition, % at 7.5 µM | 300,000 tested, 1.3% active;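 active = mean replicate score, as percent of positive control median, at least 50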;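 also: strain carries kanamycin resistance gene driven by streptokinase promoter and grows in 40 µg/ml kanamycin; loss of luminescence reflects streptokinase promoter inhibition or plain growth inhibition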
tim10-1 confirm – growth inhibitors of tim10-1 mutant yeast, confirmation, single concentration, luminescence, S. cerevisiae; AID 463213, 2010; S. cerevisiae tim10-1 ts strain growth, BacTiter-Glo, 24 h; shares compounds with tim10-1 inh; inhibition, % at 20 µM; 7,400 tested, 56% active;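 active = inhibition of yeast growth at or above a set limit in either of two repeat tests at 20 µM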;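 also: tim10-1 mutant grown at permissive 25 °C to find synthetic lethal compounds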
Large screens that a line does not name were inactive (follow-up assays come after a bar, where shown).

COc1ccccc1C/C(N)=N/OC(=O)COc1ccccc1C	tim10-1 inh 40.8 | tim10-1 confirm 40.4
Cc1ccc(-c2[nH]nc3c2C(C)C(C#N)=C(N)O3)cc1 (stereo not given)	tim10-1 inh 40.5 | tim10-1 confirm 32.5
Oc1ccccc1-c1csc(-c2ccccc2)n1	tim10-1 inh 46.3 | tim10-1 confirm 37.1
CCCCC1C2=C(CC(C)(C)CC2=O)OC2=C1C(=O)CC(C)(C)C2	tim10-1 inh 44 | tim10-1 confirm 38
CC(=O)c1ccc(N2CCN(C(=O)c3cc4c(s3)CCCC4)CC2)cc1	tim10-1 inh 47 | tim10-1 confirm inactive
COc1ccc2c(c1)OC[C@H]1[C@H]2N2C(=O)c3cc(OC)ccc3NC(=O)[C@@]2(C)[C@H]1c1ccccc1	PfHsp90 set2 113, tim10-1 inh 44 (no result: SKKanGAS inh) | tim10-1 confirm inactive
O=c1c2ccccc2nnn1CSc1ccc2c(c1)OCCO2	tim10-1 inh 41.8 | tim10-1 confirm 35.2
CCCC(c1nnnn1CS(=O)(=O)c1ccc(C)cc1)N1CCC(C(N)=O)CC1 (stereo not given)	none
O=C(NNC(=S)Nc1cccc(C(F)(F)F)c1)c1ccccc1Cl	none
CC(=O)NCCCc1nc2ccccc2n1Cc1ccc(C)cc1	none
Cc1ccc(CN(C(=O)c2ccco2)C(C(=O)NC2CCCC2)c2ccc(N3CCOCC3)cc2)cc1 (stereo not given)	none
Cn1cc(C(=O)N/N=C/c2c(O)ccc3ccccc23)ccc1=O	none
O=c1c2[nH]c3ccc(F)cc3c2nc2n1CCCS2	tim10-1 inh 41 | tim10-1 confirm inactive
OCc1ccc(-c2nn(Cc3ccccc3)c3ccccc23)o1	tim10-1 inh 40.1 | tim10-1 confirm 29.8
CCCCOC(=O)c1ccc(NC(=S)NC(=O)c2ccco2)cc1	none
CCc1nc2c(c(=O)c3ccccc3n2C)c(=O)n1C1CCCCCC1	tim10-1 inh 40.5 | tim10-1 confirm inactive
Cc1cc(C(=O)NCc2ccccc2Br)no1	none (no result: PfHsp90 set2)
COc1ccc(Cl)cc1NC(=O)Cn1cccc1	none
Cc1ccsc1/C=N/NC(=O)CSCc1ccc(Cl)cc1	none
O=C(OC1CCCCC1=O)c1cccc(S(=O)(=O)N2CCCCC2)c1 (stereo not given)	tim10-1 inh 43.4 | tim10-1 confirm inactive
CCCOc1ccc(C(=O)NCC(c2cccs2)N(C)C)cc1 (stereo not given)	none
Oc1ccc(/C=N/Nc2nccnc2Cl)cc1	tim10-1 inh 46.7 | tim10-1 confirm 40.5
Cc1ccc(-n2nnnc2-c2ccccc2)cc1	none
O=C(Nc1nc2ccc(Cl)cc2s1)c1ccco1	tim10-1 inh 40.1 | tim10-1 confirm inactive
CN(C(=S)Nc1ccc(Oc2ccccc2)cc1)C1CCCCC1	tim10-1 inh 40 | tim10-1 confirm inactive
Cc1noc(C)c1COc1ccc(C(=O)NCC2CCCO2)cc1 (stereo not given)	none
COc1ccc(N2CCN(C(=O)C3CCN(S(=O)(=O)c4c(C)noc4/C=C/N(C)C)CC3)CC2)cc1	none
Cc1ccc(N=C2C(=O)Nc3ccc(C)c(Br)c32)cc1	tim10-1 inh 41.4 | tim10-1 confirm 29.9
CC(C)c1ccc(/C=C2\C(=O)N(CCN3CCOCC3)C(=S)N2C)cc1	tim10-1 inh 45 | tim10-1 confirm 40
O=C1SC(SCc2ccccc2)=N/C1=C\c1ccc(C(=O)O)cc1	none
Cc1nn(Cc2ccc(C(=O)Nc3ccccc3F)cc2)c(C)c1Cl	tim10-1 inh 40.8 | tim10-1 confirm inactive
O=C(CSC1CCCCC1)N1CCN(c2ccccc2)CC1	none
CCOc1ccc2nc(NCCCNS(=O)(=O)c3ccc(F)cc3)c(C#N)cc2c1	tim10-1 inh 42 | tim10-1 confirm inactive
COc1cc(CN2CCN(C(O)(c3ccccc3)c3ccccc3)CC2)cc(OC)c1OC	none
CC(C)(C)NC(=O)NC(=O)COc1ccc(Br)cc1Br	tim10-1 inh 46.0 | tim10-1 confirm 33.6
COc1ccc(/C=N/n2c(=S)n(C)c3ccccc32)cc1OC	tim10-1 inh 43 | tim10-1 confirm 30
CCOC(=O)c1cc(-c2cccs2)nc2c1c(C)nn2-c1ccccn1	tim10-1 inh 52, SKKanGAS inh 58 | tim10-1 confirm 40
O=C(Nc1cccc(S(=O)(=O)N2CCOCC2)c1)c1ccc2ccccc2n1	none
COc1ccc(-c2nc(NC(C)=O)sc2-c2ccccc2)cc1	tim10-1 inh 41.7 | tim10-1 confirm inactive
CC(C)Cn1c(=O)c2c(nc3n2CCCN3Cc2ccccc2)n(C)c1=O	tim10-1 inh 42 | tim10-1 confirm inactive
Cc1cc(Cl)ccc1Oc1ccccc1C(=O)CC#N	tim10-1 inh 52 | tim10-1 confirm 38
Cc1ccc(NS(=O)(=O)c2ccc(-c3coc(C)n3)cc2)c(Br)c1	tim10-1 inh 57 | tim10-1 confirm inactive
CCN(CC)S(=O)(=O)c1ccc(NC(=O)Cc2cccs2)cc1	tim10-1 inh 45 | tim10-1 confirm inactive
COc1ccccc1C(=O)Nc1nc2cc3c(cc2s1)OCCO3	tim10-1 inh 43 | tim10-1 confirm inactive
COc1ccccc1NC(=O)c1cc2c(CO)cnc(C)c2oc1=Nc1ccccc1	none (no result: PfHsp90 set2)
Cc1ccccc1OCC(=O)NNC(=S)NC(=O)c1ccccc1[N+](=O)[O-]	tim10-1 inh 42 | tim10-1 confirm inactive
Cc1ccccc1NC(=O)CC1SC(=O)N(c2ccccc2)C1=O (stereo not given)	tim10-1 inh 45 | tim10-1 confirm 38
COCCCNC(=S)N/N=C/c1cccc(OC)c1O	none (no result: PfHsp90 set2)
Cc1cccc(NC(=O)CN2CCN(C(=O)CNC(=O)Cc3cccc4ccccc34)CC2)c1C	none (no result: SKKanGAS inh)
Cc1scc(C(=O)N/N=C/c2ccco2)c1C	none
Cn1cc(S(=O)(=O)N2CCCC2)cc1C(=O)NCc1ccc(Cl)cc1	none
CCCCN1/C(=C/c2ccc3ccccc3[n+]2CC)Sc2ccccc21	tim10-1 inh 60 | tim10-1 confirm 57
COc1ccc2nc(SCC(N)=O)[nH]c2c1	none (no result: PfHsp90 set2)
CCOc1cc2c3c(c1)C1(OCCO1)C(=O)N3C(C)(C)CC2C (stereo not given)	none
COc1ccc(OCC(=O)Nc2ccc(S(=O)(=O)N3CCCCC3)cc2)cc1	tim10-1 inh 45 | tim10-1 confirm 52
